MBD2 DNA inh – inhibitors of human MBD2 binding to methylated oligonucleotide; Q9UBB5; TR-FRET; inhibition, % at 4.4 µM; actives 0.31% (n = 370,000); in the data active = inhibition above about 13%
LEDGF integ inh – blocks HIV-1 LEDGF/p75-dependent DNA integration. TR-FRET IN-LEDGF/p75 DNA integration, Eu/Cy5. inhibition, % at 3.7 µM. actives 0.64% (n = 370,000);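 active = inhibition above the screen-wide mean plus 3 SD, cut at about 13% in these data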;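 also: signal is the Cy5 over europium emission ratio at 671 and 618 nm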
TCR CD3 inh – human TCR-CD3 binding inhibition; TAMRA-labeled TCR probe fluorescence, biochemical; inhibition, % at 9.4 µM; actives 0.37% (n = 360,000); AID 651800; in the data active = inhibition above about 19%;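 also: recombinant mutant TCR 2C K166C tagged with TAMRA read by polarization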
UHRF1 binding – UHRF1 methyl-DNA binding inhibition; actives 0.75% (n = 370,000); inhibition, % at 4.4 µM; UHRF1 binding to methylated oligo, TR-FRET; Q96T88; AID 687016;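 also: UHRF1 SRA domain binding a hemimethylated CpG hairpin DNA probe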
Target sequence (Q96T88 whole entry, looked up, the tested form may be a part): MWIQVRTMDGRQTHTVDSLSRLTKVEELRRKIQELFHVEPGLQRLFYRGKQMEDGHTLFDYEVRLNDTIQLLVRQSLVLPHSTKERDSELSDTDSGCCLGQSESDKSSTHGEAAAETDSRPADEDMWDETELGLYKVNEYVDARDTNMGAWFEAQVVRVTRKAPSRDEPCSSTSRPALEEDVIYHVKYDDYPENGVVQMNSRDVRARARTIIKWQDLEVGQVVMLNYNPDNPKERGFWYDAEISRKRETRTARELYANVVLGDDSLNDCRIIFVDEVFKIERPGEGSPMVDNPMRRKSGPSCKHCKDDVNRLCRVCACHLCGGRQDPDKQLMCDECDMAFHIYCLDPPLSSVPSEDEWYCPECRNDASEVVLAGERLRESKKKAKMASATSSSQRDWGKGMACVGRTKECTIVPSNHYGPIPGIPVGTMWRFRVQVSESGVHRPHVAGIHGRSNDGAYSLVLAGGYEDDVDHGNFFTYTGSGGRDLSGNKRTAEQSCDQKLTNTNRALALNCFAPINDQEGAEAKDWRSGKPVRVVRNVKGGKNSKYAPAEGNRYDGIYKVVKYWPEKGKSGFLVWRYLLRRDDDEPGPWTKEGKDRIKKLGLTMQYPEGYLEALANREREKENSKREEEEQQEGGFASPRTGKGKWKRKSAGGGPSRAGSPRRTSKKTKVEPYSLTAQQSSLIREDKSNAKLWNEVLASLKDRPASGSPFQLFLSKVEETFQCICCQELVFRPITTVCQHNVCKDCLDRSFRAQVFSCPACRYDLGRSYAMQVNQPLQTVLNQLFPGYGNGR
Rin1 Abl inh – human Rin1-Abl interaction inhibition. P00519+Q13671. TR-FRET Rin1/Abl binding, biochemical. inhibition, % at 7.35 µM. actives 0.4% (n = 360,000); in the data active = inhibition above about 5%, passing the limit was not always enough
UHRF1 DNA bind – UHRF1 methyl-oligo binding inhibition as MBD2 counter-screen. shares compounds with MBD2 DNA inh. actives 25% (n = 1,000). inhibition, % at 4.4 µM. UHRF1 binding to methylated oligonucleotide, TR-FRET;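 also: UHRF1 SRA domain binding a labeled hemimethylated CpG hairpin DNA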
MBD2 DBD conf – confirmation of human MBD2-DBD methylated oligonucleotide binding inhibitors. shares compounds with MBD2 DNA inh. actives 26% (n = 1,000). inhibition, % at 4.4 µM. AID 720531. TR-FRET MBD2-DBD binding to methylated oligonucleotide; in the data active = inhibition above about 14%
Of the large screens only hits and unclear results are named; the others gave an inactive call (follow-up assays come after a bar, where shown). Compounds with a hit are over-represented: about 2% of the library has one in this group of screens. Rule as the data show it, unless noted: active = inhibition above about 21%; inactive = the rest.

COc1ccc(Cc2nnc(NC(=O)C3CCCO3)s2)cc1 (stereo not drawn)	MBD2 DNA inh 15.3 | UHRF1 DNA bind inactive | MBD2 DBD conf inactive
CC1Cc2ccccc2N1S(=O)(=O)c1ccc2c(c1)n(C)c(=O)c(=O)n2C (stereo not drawn)	MBD2 DNA inh 13.6 | UHRF1 DNA bind inactive | MBD2 DBD conf inactive
COCCNc1ncnc2c1ncn2[C@H]1CN(Cc2ccco2)C[C@@H](CO)O1	MBD2 DNA inh 24 | UHRF1 DNA bind inactive | MBD2 DBD conf inactive
Cc1nn(CCc2n[nH]c(=S)n2-c2ccc(F)cc2)c(C)c1[N+](=O)[O-]	MBD2 DNA inh 73 | UHRF1 DNA bind inactive | MBD2 DBD conf inactive
CC(C)(C)Nc1scc(-c2ccccc2)[n+]1-c1ccccc1	MBD2 DNA inh 18 | UHRF1 DNA bind inactive | MBD2 DBD conf inactive
CCc1ccc(C(=O)Nc2cc(S(=O)(=O)N3CCOCC3)ccc2N2CCOCC2)cc1	none
O=C(Cc1c(F)cccc1Cl)NCc1cccnc1	none
COc1cccc(C(C2=C(O)CC(C)(C)CC2=O)C2C(=O)CC(C)(C)CC2=O)c1 (stereo not drawn)	none
Nc1c2ccccc2nc2ccccc12	MBD2 DNA inh 26 | UHRF1 DNA bind 31 | MBD2 DBD conf 37
O=C(Nc1ccc(F)c(C(F)(F)F)c1)Nc1nnc(-c2ccncc2)s1	MBD2 DNA inh 15 (no result: TCR CD3 inh, Rin1 Abl inh) | UHRF1 DNA bind inactive | MBD2 DBD conf inactive
CC1=NN(c2ccccc2)C(=O)C1C(=S)SC1CC(=O)NC1=O (stereo not drawn)	none
Cn1c(-c2ccccc2)cc(=O)n1-c1ccccc1	MBD2 DNA inh 62.5 | UHRF1 DNA bind inactive | MBD2 DBD conf inactive
CCC(=O)c1ccc(OCC(=O)NCc2ccccc2CN2CCCC2)cc1	MBD2 DNA inh 34.7 | UHRF1 DNA bind inactive | MBD2 DBD conf inactive
CCC(=O)Nc1nc2ccccc2n1Cc1ccccc1	none
C=CCOC(=O)/C=C/C(=O)NC(N)=O	none
COC(=O)C1CCN(C(=O)COC(=O)c2ccc(N3CCCC3=O)cc2)CC1	MBD2 DNA inh 13.7 | UHRF1 DNA bind inactive | MBD2 DBD conf inactive
CC(CCN1CCC(C(O)(c2ccccc2)c2ccccc2)CC1)Oc1cccc(C(F)(F)F)c1 (stereo not drawn)	none (no result: TCR CD3 inh, Rin1 Abl inh)
O=C1CN=C(Nc2ccccc2)N1Cc1cccs1	MBD2 DNA inh 35 | UHRF1 DNA bind inactive | MBD2 DBD conf inactive
CC(C)C[C@@H](CN1CCC[C@H]1CN1C(=O)C(=O)NC[C@@H]1Cc1ccc(O)cc1)N1C[C@H](Cc2ccccc2)N(CC2CCCCC2)C(=O)C1=O	MBD2 DNA inh 17, UHRF1 binding 25 (no result: Rin1 Abl inh) | UHRF1 DNA bind inactive | MBD2 DBD conf inactive
CCCCCCC12C(=Cc3cc(C)ccc31)c1ccccc1C(CC(=O)NCc1ccccc1)N2C(=O)OC (stereo not drawn)	MBD2 DNA inh 29.3, UHRF1 binding 54.4 (no result: Rin1 Abl inh) | UHRF1 DNA bind inactive | MBD2 DBD conf inactive
COc1cccc(NC(=O)CN(C)C(=O)c2cc3c(s2)CCC3)c1	MBD2 DNA inh 27.1, UHRF1 binding 55.3 (no result: Rin1 Abl inh) | UHRF1 DNA bind 30.4 | MBD2 DBD conf 25.8
CCN(CC)S(=O)(=O)c1ccc(C(=O)NCc2nnc(SCC(=O)OC)n2C)cc1	MBD2 DNA inh 21 | UHRF1 DNA bind inactive | MBD2 DBD conf inactive
CCN(CC)S(=O)(=O)c1ccc(N2CCOCC2)c(NC(=O)c2nn(C)c(=O)c3ccccc23)c1	MBD2 DNA inh 13.9 | UHRF1 DNA bind inactive | MBD2 DBD conf inactive
CC(=O)Nc1sc2c(c1-c1nc3ccccc3s1)CCCNC2	MBD2 DNA inh 21 (no result: TCR CD3 inh, Rin1 Abl inh) | UHRF1 DNA bind inactive | MBD2 DBD conf 32
Cc1cccc(C(=O)NC(=O)Nc2c(C)cc(C)nc2C)c1	MBD2 DNA inh 13.7, UHRF1 binding 24.3 | UHRF1 DNA bind inactive | MBD2 DBD conf inactive
Cc1cc(C(=O)COC(=O)c2cc(Cl)c(O)c(Cl)c2)c(C)n1C	MBD2 DNA inh 17.5, LEDGF integ inh 42.6, UHRF1 binding 33.4 | UHRF1 DNA bind inactive | MBD2 DBD conf inactive
Clc1cccc(/C(Cc2nc3ccccc3[nH]2)=N\Nc2ccccc2)c1	none
COc1cc2c(cc1OC)C(C(N)=O)NCC2 (stereo not drawn)	none
C/C(=C\C(=O)c1ccc(Cl)cc1)Nc1ccc(N2CCOCC2)cc1	none
CN(Cc1ccccc1)C(=O)[C@@H]1CCCN1	none (no result: Rin1 Abl inh)
COc1ccc(-c2cc3c(c4c2ccn4C)C2CCC3O2)cn1 (stereo not drawn)	none
O=C(OCC#CCSc1nnc(-c2cccc3ccccc23)o1)c1ccc(SC(F)(F)F)cc1	none (no result: TCR CD3 inh, Rin1 Abl inh)
Cc1ccc(C)c2nc(Cl)c(C#N)cc12	MBD2 DNA inh 14.2 | UHRF1 DNA bind inactive | MBD2 DBD conf inactive
CCc1cccc(NC(=O)CNC(=O)N2CC(=O)Nc3ccccc32)c1	MBD2 DNA inh 14 | UHRF1 DNA bind inactive | MBD2 DBD conf inactive
COCCN(C(=O)C1CCCC1)c1c(N)n(Cc2ccccc2)c(=O)[nH]c1=O	none
COC(=O)[C@]12C[C@H](CC(=O)N3CCCC3)C(=O)N(Cc3ccco3)C1=C[C@H](C1CCCC1)O[C@@H]2C	none (no result: TCR CD3 inh, Rin1 Abl inh)
O=C(c1ccc(F)cc1)C1CCN(C(=O)c2ccc(F)cc2)CC1	none
COc1cccc(CNC(=O)c2ccc(CS(=O)(=O)Cc3ccc(C)cc3)o2)c1	none
O=C(CS(=O)(=O)Cc1ccccc1)Nc1nc2c(s1)CCCC2	none
O=C(CCS(=O)(=O)c1ccccc1)NNC(=O)CSc1ccccc1F	none
CCCN1C(=O)C(NC(C)=O)c2ccccc21 (stereo not drawn)	none
COC(=O)C1C(c2ccccc2)C=CC(c2ccccc2)C1C(=O)O (stereo not drawn)	MBD2 DNA inh 43.8 | UHRF1 DNA bind inactive | MBD2 DBD conf inactive
CCOC(=O)[C@]12CCC=C1N(Cc1ccco1)C(=O)[C@H](CC(=O)N1CCC(c3ccccc3)CC1)C2	MBD2 DNA inh 15.1 (no result: Rin1 Abl inh) | UHRF1 DNA bind inactive | MBD2 DBD conf inactive
O=C(NCc1ccccc1Cl)C1CCN(S(=O)(=O)N2CCCCC2)CC1	MBD2 DNA inh 19.6, UHRF1 binding 24.8 | UHRF1 DNA bind inactive | MBD2 DBD conf inactive
C=CCNC(=S)NNC(=O)c1cccn(Cc2ccc(Cl)c(Cl)c2)c1=O	none
CN1CCn2cnc(C(=O)Nc3ccc(CNC(=O)OC(C)(C)C)cc3)c2C1=O	MBD2 DNA inh 15, UHRF1 binding 25 | UHRF1 DNA bind inactive | MBD2 DBD conf inactive
CCC(=O)N(Cc1cc2c(C)cc(C)cc2[nH]c1=O)C1CCCCC1	none
CCOC(=O)c1c(C)[nH]c(N=Nc2ccc(C)cc2C)c1C	none
O=C(c1ccc(C(F)(F)F)cc1)N1CCC(=O)N(C(COCc2ccc(Cl)cc2)Cc2ccccc2)CC1 (stereo not drawn)	none
O=C(/C=C/c1ccco1)Nc1scc(-c2ccccc2)c1C(=O)O	none
Cc1ccc(SCC(=O)N2CCC(C(N)=O)CC2)cc1	none
CCOC(=O)c1cc(OCC)c2c(ccc3cc(OC)ccc32)n1	none
CC1CCCC(NC(=O)COC(=O)c2sc3ccccc3c2Cl)C1C (stereo not drawn)	none
